From PubChem BioAssay AID1347421 (Sanford-Burnham Center for Chemical Genomics, 2020)
In all, about 1,500 compounds were measured (“activity”: median about 2, lowest 2% from about -18 on). What follows is part of a selection rich in the lowest values, with near analogues and random picks from the rest. Activity calls are given as the source filed them.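 The calls were made as follows: active = inhibition of at least 40% at 10 µM; inconclusive = no clear call, values can overlap the other calls; inactive = the rest.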

target: Sulfhydryl oxidase 1 (Homo sapiens) (UniProt O00391); test: QSOX1 enzyme inhibitors, confirmation, biochemical, ROS-Glo luminescence, single concentration (AID 1347421); conditions: recombinant hQSOX1, RNase A substrate, ROS-Glo H2O2 luminescence; at 10 µM;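 also: 0% = DMSO wells with enzyme and 100% = wells lacking QSOX1 enzyme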
Sequence (O00391 whole entry, looked up): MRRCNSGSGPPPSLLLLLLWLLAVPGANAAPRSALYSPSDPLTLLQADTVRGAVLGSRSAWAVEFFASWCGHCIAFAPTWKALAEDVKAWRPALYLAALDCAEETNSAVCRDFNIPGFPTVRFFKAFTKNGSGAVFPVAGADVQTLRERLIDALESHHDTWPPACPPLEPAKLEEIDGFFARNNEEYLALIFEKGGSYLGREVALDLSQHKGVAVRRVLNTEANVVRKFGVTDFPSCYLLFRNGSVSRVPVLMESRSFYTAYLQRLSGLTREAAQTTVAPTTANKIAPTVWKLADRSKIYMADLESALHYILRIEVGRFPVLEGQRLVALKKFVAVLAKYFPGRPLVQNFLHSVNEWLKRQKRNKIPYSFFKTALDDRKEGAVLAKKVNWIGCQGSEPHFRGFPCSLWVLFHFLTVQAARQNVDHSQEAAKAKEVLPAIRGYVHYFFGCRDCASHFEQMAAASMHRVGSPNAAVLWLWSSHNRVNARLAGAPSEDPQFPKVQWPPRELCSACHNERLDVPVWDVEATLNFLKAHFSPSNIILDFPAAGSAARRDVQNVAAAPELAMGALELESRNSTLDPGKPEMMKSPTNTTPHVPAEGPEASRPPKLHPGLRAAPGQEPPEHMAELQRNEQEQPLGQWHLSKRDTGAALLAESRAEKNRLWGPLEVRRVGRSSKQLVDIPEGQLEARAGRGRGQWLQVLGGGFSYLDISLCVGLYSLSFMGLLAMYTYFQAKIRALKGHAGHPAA

Row | Structure (SMILES) | activity
1 | CCN1CCCC1CNC(=O)CCC1CCN(Cc2cc(OC)c3c(c2)OCO3)CC1 (stereo not given) | 0.6%
2 | OC(COc1ccccc1CNCCc1ccccn1)CN1CCSCC1 (stereo not given) | 5.9%
3 | COc1ccc(F)c(CN2CCCC3(CCN(S(=O)(=O)N(C)C)C3)C2=O)c1 (stereo not given) | 0.3%
4 | CCn1c(CN2CCCC2)nc2ccccc21 | -5.8% (inactive)
5 | Cc1ccc(S(=O)(=O)N2CCN(c3ccccc3)CC2)cc1C(N)=O | 1.7%
6 | Cc1cnc(C)c(N2C[C@H]3OC(=O)N(C4CCCC4)[C@H]3C2)n1 | 7.1%
7 | Cc1nc(C)c(CN2C[C@H]3OC(=O)N(CCCc4ccc(F)cc4)[C@H]3C2)nc1C | 8.2%
8 | CCC(=O)Oc1ccc(-c2nc(-c3cccc(OC)c3)no2)cc1 | 86.9% (active)
9 | O=C(NCc1ccccc1)N1CCN(CCO)CC1 | 2.5%
10 | CC(C)(C)NC(=O)CN1C(=O)CCC1=O | -0.4% (inactive)
11 | CC(C)CCCC1CN(C2CCN(Cc3ccccn3)CC2)CCO1 (stereo not given) | 5.9%
12 | Cc1ccc(S(=O)(=O)CC(=O)N2CCN(c3ccccc3)CC2)cc1 | -17% (inactive)
13 | CC(C)Oc1cccc(C(=O)Nc2ccc3[nH]c(=O)[nH]c3c2)c1 | 5.2%
14 | CN(C)CCC1CN(Cc2cnc(-c3ccccc3)s2)CCO1 (stereo not given) | -0.6% (inactive)
15 | COCCCNc1nc2nonc2nc1N(C)CCN1CCOCC1 | -1.4% (inactive)
16 | Cc1ccccc1C(=O)Nc1ccccc1C(=O)N(C)C | -20% (inactive)
17 | CN(C)S(=O)(=O)c1ccc(CCC(=O)N2CCOCC2)cc1 | 1.9%
18 | CC(C)Oc1cccc(NC(=O)c2ccccc2Cl)c1 | -28.9% (inactive)
19 | NCc1ccccc1SC1=[C+]C=C[C+]=C1CN1CCOCC1 | -11.3% (inactive)
20 | COc1ccc2oc3nc(=O)c4ccccc4c-3cc2c1 | -123% (inactive)
21 | C=CCC1(CC=C)CCCN1C(=O)c1cn(CC2COc3ccccc3O2)nn1 (stereo not given) | -0.3% (inactive)
22 | CCCn1cc(CN2CCOC(CCc3ccccc3)C2)c(C)n1 (stereo not given) | -1.5% (inactive)
23 | O=C(CCC1CCCN(C/C=C/c2ccc(F)cc2)C1)N1CCCC1 (stereo not given) | -1.2% (inactive)
24 | c1ccc(CCCc2nn3c(-c4cccnc4)nnc3s2)cc1 | 3%
25 | C=CCn1cc(CNC2CC(=O)N(Cc3cccc(F)c3)C2)c(C)n1 (stereo not given) | -1.3% (inactive)

Row | Structure (SMILES) | activity
26 | CCS(=O)(=O)c1ncc(CN(C)CC(O)c2ccccc2)n1Cc1ccccc1 (stereo not given) | 6.9%
27 | c1ccc(Cc2nn3c(-c4ccco4)nnc3s2)cc1 | -5.1% (inactive)
28 | CS(=O)(=O)c1cccc(S(=O)(=O)NC2CCCC2)c1 | 7%
29 | CC(C)Oc1cccc(C(=O)Nc2ncn[nH]2)c1 | -3.3% (inactive)
30 | O=C(NCc1ccc2c(c1)OCO2)C1CCC(=O)N(CCc2cccc(F)c2)C1 (stereo not given) | -2% (inactive)
31 | O=C(CCC1CCCN(Cc2ccccn2)C1)N1CCN(Cc2ccccc2)CC1 (stereo not given) | -0.9% (inactive)
32 | COc1ccc(S(=O)(=O)N2CCCC2)cc1N(C)S(C)(=O)=O | -11% (inactive)
33 | CC(C)(CO)NC(=O)CC(c1ccccc1)c1ccc(Cl)cc1 (stereo not given) | 0.5%
34 | CC(=O)Nc1cccc(C(=O)N2CCN(c3ccccc3)CC2)c1 | 5.9%
35 | Cc1cc(CNCc2cccc(OCC(O)CN3CCCCCC3)c2)on1 (stereo not given) | -2.7% (inactive)
36 | COCCN1CCCC(O)(CN2CCCCCC2)C1=O (stereo not given) | 10.4%
37 | COCc1ccc(C(=O)N2CCC(CCC(=O)NCc3cccnc3)CC2)o1 | 4.1%
38 | CC(C)Oc1ccc(NC(=O)CCN2C(=O)c3ccccc3C2=O)cc1 | 0.6%
39 | CSc1ncc(CN2CCCC(CO)(CCOc3ccccc3)C2)cn1 (stereo not given) | 10.5%
40 | CC(C)CCCC1CN(Cc2ncc[nH]2)CCO1 (stereo not given) | 5.8%
41 | CCN1CCCC1CN(CC1CCN(CCOC)CC1)C(=O)CCc1ccc(=O)[nH]n1 (stereo not given) | 6.9%
42 | c1ccc(CNc2ccc(NCc3ccccc3)nn2)cc1 | -8.7% (inactive)
43 | O=C(c1cc(S(=O)(=O)N2CCOCC2)c(Cl)cc1Cl)N1CCSCC1 | -18.4% (inactive)
44 | COc1ccc(C2CC(=O)c3cn[nH]c3C2)cc1 (stereo not given) | -17.7% (inactive)
45 | Cc1oc(-c2cccs2)nc1CN(C)C(C)c1cccs1 (stereo not given) | 2.7%
46 | COc1ccc(CNCCCSC)cc1OCC(O)CN(C)C(C)C (stereo not given) | 3.5%
47 | CN(C)CCC1CN(C(=O)CSc2ccccc2)CCO1 (stereo not given) | 4.2%
48 | Cc1ccccc1C(=O)Nc1c(Cl)ccc2nsnc12 | 0.9%
49 | COc1cccc(-c2n[nH]c3c2CN(CCc2ccccc2)CC3)c1 | 5.1%
50 | O=C(Nc1n[nH]c(C2CCCCC2)n1)N1CCOC2(CCCC2)C1 | 1%

Row | Structure (SMILES) | activity
51 | Cc1cc(S(=O)(=O)n2ccnc2)c(C)c(C)c1C | -0.1% (inactive)
52 | Cc1ccc(C(=O)N2CCC3(CCCN(Cc4ccc(F)c(F)c4)C3=O)C2)cn1 (stereo not given) | 3.9%
53 | O=C(Nc1ccccc1C(=O)NC1CC1)c1ccccc1Cl | 11.7%
54 | O=C(Nc1ccccc1)N1CCN(c2nsc3ccccc23)CC1 | -22.1% (inactive)
55 | CC1CCN(Cc2nnnn2CCCC(=O)N(C)CCC(O)c2ccccc2)CC1 (stereo not given) | 7.2%
56 | CCN1CCN(c2ncc3c(n2)CC(c2ccc(OC)c(OC)c2)CC3=O)CC1 (stereo not given) | -19% (inactive)
57 | COc1cc(CNCc2ccc(F)cc2)ccc1OCC(O)CN1CCOCC1 (stereo not given) | 2.4%
58 | O=C(Nc1ccccc1N1CCN(C(=O)c2ccc(Cl)cc2)CC1)c1ccco1 | 0.8%
59 | CC(C)NC(=O)C1CCN(C2CCN(C3CCSCC3)CC2)CC1 | 0.2%
60 | O=C(Nc1ccc(-c2nc3ccccc3[nH]2)cc1)c1ccccn1 | 5.8%
61 | COC(=O)c1ccc(CNC(=O)CC2C(=O)NCCN2Cc2cccs2)cc1 (stereo not given) | 2.8%
62 | Cc1oc(-c2ccccc2Cl)nc1CN(Cc1cnn(C)c1)C(C)C | 5.9%
63 | O=C1N(CC2CCCCC2)CCCC1(O)CN1CCCOCC1 (stereo not given) | 4.1%
64 | O=C(/C=C/c1cccnc1)N1CCCC(N2CCN(c3ccc(F)cc3)CC2)C1 (stereo not given) | 1%
65 | COC(=O)CCCNC(=O)C1CCC(=O)N(Cc2ccccc2OC)C1 (stereo not given) | 1.6%
66 | Cc1occc1C(=O)Nc1ccc([N+](=O)[O-])cn1 | 17.1%
67 | COc1ccccc1/C=C/CN1CCNC(=O)C1CC(=O)NCCOc1cccnc1 (stereo not given) | -2% (inactive)
68 | CN(Cc1n[nH]c2c1CCCCC2)CC1(c2cccc(F)c2)CCOC1 (stereo not given) | 4%
69 | OC(COc1ccccc1CNCCc1cnccn1)CN1CCSCC1 (stereo not given) | 7.9%
70 | COc1ccc(N2CCN(C3CCCN(Cc4nc5ccccc5nc4C)C3)CC2)cc1 (stereo not given) | 7.9%
71 | CS(=O)(=O)N(CC(=O)N1CCCC1)Cc1ccc(F)cc1 | -19.7% (inactive)
72 | Cc1nc(SCC(=O)N2CCN(c3ccccc3)CC2)nc2c1CCCC2 | -19.5% (inactive)
73 | COC(=O)C1CCCCN1C(=O)c1ccc2oc(C(C)C)nc2c1 (stereo not given) | 4.4%
74 | NC(=O)C1(N2CCCCC2)CCN(C(=O)C2CCC(=O)N(C3CCCC3)C2)CC1 (stereo not given) | 5.6%
75 | O=C1CN(c2nc3nonc3nc2NC2CCCC2)CCN1C1CCCC1 | -1.2% (inactive)

Row | Structure (SMILES) | activity
76 | COc1cc(C(=O)NC2CCCCC2)ccc1OC1CCN(C(C)=O)CC1 | 3.4%
77 | Cc1ccc(NC(=O)CN2CCc3ccccc3C2)cc1 | -21.7% (inactive)
78 | O=C(Cc1ccccc1F)Nc1ccc2c(c1)CN(Cc1ccoc1)CC2 | -1.9% (inactive)
79 | C=CCCC(=O)N1CCC2(CCCN(Cc3ccc(F)c(F)c3)C2=O)C1 (stereo not given) | -1.3% (inactive)
80 | COc1ccc(C(C)N(C)Cc2nc(-c3ccc(OC)cc3OC)oc2C)cc1 (stereo not given) | 5.7%
81 | O=C(c1cc2ccccc2oc1=O)N1CCOC(CC2CCCCC2)C1 (stereo not given) | 0.4%
82 | COc1ccccc1C(=O)C1CCCN(Cc2ccc(OCCO)cc2)C1 (stereo not given) | 1.5%
83 | CCN(CC)C(=O)N(CC)Cc1ccccc1 | -0.2% (inactive)
84 | Cc1nc(CC(=O)N2CCCC(CCC(=O)N3CCN(c4ccccn4)CC3)C2)cs1 (stereo not given) | -2.5% (inactive)
85 | Cc1nonc1CC(=O)N1CCC(CCC(=O)N2CCN(c3ccccc3)CC2)CC1 | 11.2%
86 | FC(F)(F)c1cc(-c2ccco2)nc(NCc2cccs2)n1 | -4.8% (inactive)
87 | FC(F)(F)c1cc(-c2ccco2)nc(N2CCCCC2)n1 | -20.8% (inactive)
88 | CC(C)OCCNC(=O)c1cc(COc2cccc3cccnc23)on1 | 2.2%
89 | O=C(CCc1ccncc1)N1CCOC(Cc2ccccc2Cl)C1 (stereo not given) | 3.1%
90 | c1ccc(-c2noc(CN3CCN(Cc4ccc5c(c4)OCO5)CC3)n2)cc1 | 7.5%
91 | Cc1cc(Oc2ccccc2)nc(Oc2ccc(=O)n(-c3ccccc3)n2)n1 | -9.1% (inactive)
92 | CN(CCc1ccccn1)c1ncccc1CNC1CSCCSC1 | -4% (inactive)
93 | CCCn1c(=O)c2c(nc3n2CCN3Cc2ccco2)n(C)c1=O | -9.9% (inactive)
94 | O=C(CCc1ccsc1)N1CCOC(Cc2ccccc2Cl)C1 (stereo not given) | 20.5%
95 | CC(=O)n1nc(NCc2ccccc2)nc1NCc1ccccc1 | -22% (inactive)
96 | Cc1ccc(NC(=O)c2cc(C)c(C)o2)cc1C | -0.4% (inactive)
97 | COc1cccc(CC2CN(C3CCSCC3)CCO2)c1 (stereo not given) | 10.9%
98 | CC(NC(=O)CSc1nc(O)cc(=O)[nH]1)c1ccccc1 (stereo not given) | -17.8% (inactive)
99 | Cc1ccc(S(=O)(=O)c2ncsc2Cl)cc1 | 0.6%
100 | O=C(CSc1nnc(-c2ccco2)o1)Nc1ccc(Br)cc1 | 2.3%

Row | Structure (SMILES) | activity
101 | Cc1ccc(S(=O)(=O)N2CCC(C(=O)N3CCN(c4ccccn4)CC3)CC2)cc1 | -18.7% (inactive)
102 | O=C(NCCCn1nnc2ccccc21)C1CCC(=O)N(CCN2CCOCC2)C1 (stereo not given) | -0.4% (inactive)
103 | O=C(NCC(c1ccc(F)cc1)N1CCCC1)c1cn(CCN2CCOCC2)nn1 (stereo not given) | 2.4%
104 | O=C(NC(=O)N1CCCCCC1)c1ccc(Cl)cc1 | -10.3% (inactive)
105 | CC(C)CCCC1CN(C(=O)CCC(N)=O)CCO1 (stereo not given) | 6.8%
106 | CCN(CC)S(=O)(=O)Cc1ccccc1Cl | -19.9% (inactive)
107 | CCOC(=O)N1CCC(N2CCOC(CC3CCCCC3)C2)CC1 (stereo not given) | 6.1%
108 | COC1=C(OC)C=CC(c2nnn(C3CCNCC3)n2)=[C+]1 | -20.6% (inactive)
109 | c1ccc(-c2nn3c(-c4cccs4)nnc3s2)nc1 | -20.4% (inactive)
110 | COc1cccc(NC(=O)CCC2CCN(C(=O)CCc3cnccn3)CC2)c1 | -0.4% (inactive)
111 | CN1CCCCCC1C(=O)NCc1cccnc1N1CCN(c2ccccn2)CC1 (stereo not given) | -5.2% (inactive)
112 | COc1cccc(CN2CCNC(=O)C2CC(=O)NC2CCCCCCC2)c1 (stereo not given) | 2.4%
113 | C=CCNC(=O)CCc1ccc(S(=O)(=O)NC)cc1 | -11.4% (inactive)
114 | COc1ccc(N2CCN(C(=O)c3cccc(-n4cnnc4)c3)CC2)cc1 | -22.3% (inactive)
115 | NC(=O)C1CCCN(Cc2cn(-c3ccccc3)nc2-c2ccc3c(c2)OCO3)C1 (stereo not given) | -1.5% (inactive)
116 | CC(C)C(=O)N1CCN(c2ccc(NC(=O)c3ccccn3)cc2)CC1 | 7.7%
117 | COc1ccc(-c2noc(CN3CCC(C)CC3)n2)cc1OC | -16% (inactive)
118 | O=c1c2ccccc2nc(NCCO)n1Cc1ccccc1 | -20.3% (inactive)
119 | CCn1cc(-c2nc(-c3ccccn3)no2)cn1 | 44.4% (active)
120 | Cc1occc1-c1nnc2n1N=C(c1ccccc1)CS2 | -19.7% (inactive)
121 | CCOc1ccc(Cl)cc1S(=O)(=O)NC(C)C | 3.5%
122 | CC(C)CCCC1CN(C(=O)c2ccc(N3CCN(C)CC3)cc2)CCO1 (stereo not given) | 6.6%
123 | O=C(Nc1ccc2c(c1)OCCO2)c1ccc(=O)[nH]n1 | -1.3% (inactive)
124 | CN1CCN(C(=O)CCC2CCCN(C(=O)Cc3ccc4c(c3)OCO4)C2)CC1 (stereo not given) | 0.8%
125 | CC(C)Cc1ccc(CN2CCCC(NC3CCN(C)CC3)C2)cc1 (stereo not given) | -2.5% (inactive)
